Assay results published in the supplement of paper PMC10849652.
Targets with a hit are over-represented here; the source holds about 7,900 in all. About 0.6% of all pairs of compound and target were hits.

compound: C1=CC2=C(C=CC(=C2)/C=C\3/C(=O)NC(=NCC4=CC=CS4)S3)N=C1; assay: log2 fold change, soluble protein after heating vs DMSO (PISA); higher = thermal stabilisation; K562 cells, 10 uM, 30 min; active = over 0.2 and 3.5 SD of the protein, either way, in both replicates (recomputed)
In short: (§1)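 K562 cells at 2×10^6 cells/mL were exposed to 10 μM compound for 30 min, then aliquots were heated for 3 min across 48°C-58°C, pooled, and extracted in PBS containing 0.5% NP-40 at 4°C. The supernatant after 21,000xg for 90 min was taken as soluble protein and measured by TMTpro 16plex LC-MS/MS with channel sums equalised. Thermal stability is reported relative to control samples, with values from duplicates. Fold changes are given on a log2 scale.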

UniProt Q92692, sequence (Q92692 whole entry, looked up): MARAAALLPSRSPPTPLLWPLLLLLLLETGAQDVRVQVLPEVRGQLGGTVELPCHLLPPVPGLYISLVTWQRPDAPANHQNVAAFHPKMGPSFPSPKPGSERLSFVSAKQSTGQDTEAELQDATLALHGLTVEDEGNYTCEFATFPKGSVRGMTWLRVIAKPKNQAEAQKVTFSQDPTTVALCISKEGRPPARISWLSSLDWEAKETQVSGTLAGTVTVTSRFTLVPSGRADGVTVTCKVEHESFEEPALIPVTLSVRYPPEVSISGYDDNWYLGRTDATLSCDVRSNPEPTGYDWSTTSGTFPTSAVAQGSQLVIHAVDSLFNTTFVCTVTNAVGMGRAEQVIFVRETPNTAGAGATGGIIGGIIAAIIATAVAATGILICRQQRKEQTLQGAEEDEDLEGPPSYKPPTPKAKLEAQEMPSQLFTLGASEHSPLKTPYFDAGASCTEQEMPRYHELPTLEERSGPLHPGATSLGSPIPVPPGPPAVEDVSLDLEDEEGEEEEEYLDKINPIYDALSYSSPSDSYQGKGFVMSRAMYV
UniProt Q15003, sequence (Q15003 whole entry, looked up): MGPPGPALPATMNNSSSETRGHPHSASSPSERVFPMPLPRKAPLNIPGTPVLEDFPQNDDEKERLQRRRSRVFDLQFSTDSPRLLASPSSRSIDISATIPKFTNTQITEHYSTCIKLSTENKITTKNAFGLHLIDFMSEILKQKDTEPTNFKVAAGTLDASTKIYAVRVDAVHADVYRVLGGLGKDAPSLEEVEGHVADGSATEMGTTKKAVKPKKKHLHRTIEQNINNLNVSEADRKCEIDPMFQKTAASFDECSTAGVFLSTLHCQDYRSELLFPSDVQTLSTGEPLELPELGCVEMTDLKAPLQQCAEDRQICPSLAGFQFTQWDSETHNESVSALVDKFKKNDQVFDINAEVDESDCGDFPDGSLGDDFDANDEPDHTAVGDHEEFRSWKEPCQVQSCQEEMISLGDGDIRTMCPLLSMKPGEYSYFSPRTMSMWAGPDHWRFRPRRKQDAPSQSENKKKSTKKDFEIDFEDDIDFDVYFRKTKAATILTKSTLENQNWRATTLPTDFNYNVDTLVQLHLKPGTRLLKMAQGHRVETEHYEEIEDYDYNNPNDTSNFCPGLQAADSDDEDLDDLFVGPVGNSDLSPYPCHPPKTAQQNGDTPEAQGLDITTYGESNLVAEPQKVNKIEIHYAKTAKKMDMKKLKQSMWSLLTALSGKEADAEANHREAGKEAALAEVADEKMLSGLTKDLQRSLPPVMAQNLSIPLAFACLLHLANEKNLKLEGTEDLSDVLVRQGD
UniProt Q9H081, sequence (Q9H081 whole entry, looked up): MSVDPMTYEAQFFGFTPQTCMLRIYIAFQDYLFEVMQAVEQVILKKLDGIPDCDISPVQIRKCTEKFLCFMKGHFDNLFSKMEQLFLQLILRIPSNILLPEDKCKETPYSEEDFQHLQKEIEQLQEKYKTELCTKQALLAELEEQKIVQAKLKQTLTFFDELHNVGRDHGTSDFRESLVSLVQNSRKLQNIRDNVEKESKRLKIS
UniProt P49914, sequence (P49914 whole entry, looked up): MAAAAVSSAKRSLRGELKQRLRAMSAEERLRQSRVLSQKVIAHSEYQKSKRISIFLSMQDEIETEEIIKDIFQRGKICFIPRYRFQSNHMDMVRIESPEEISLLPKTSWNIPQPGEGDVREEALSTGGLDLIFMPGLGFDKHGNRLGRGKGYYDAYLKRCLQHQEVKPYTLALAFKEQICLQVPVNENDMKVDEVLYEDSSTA
UniProt O00483, sequence (O00483 whole entry, looked up): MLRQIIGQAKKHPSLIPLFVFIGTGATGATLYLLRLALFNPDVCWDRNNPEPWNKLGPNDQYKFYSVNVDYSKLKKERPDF
UniProt O60361, sequence (O60361 whole entry, looked up): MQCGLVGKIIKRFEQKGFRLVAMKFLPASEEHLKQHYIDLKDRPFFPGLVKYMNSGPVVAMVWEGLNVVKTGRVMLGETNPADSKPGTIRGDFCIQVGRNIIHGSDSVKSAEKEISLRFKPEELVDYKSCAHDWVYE
UniProt Q9Y314, sequence (Q9Y314 whole entry, looked up): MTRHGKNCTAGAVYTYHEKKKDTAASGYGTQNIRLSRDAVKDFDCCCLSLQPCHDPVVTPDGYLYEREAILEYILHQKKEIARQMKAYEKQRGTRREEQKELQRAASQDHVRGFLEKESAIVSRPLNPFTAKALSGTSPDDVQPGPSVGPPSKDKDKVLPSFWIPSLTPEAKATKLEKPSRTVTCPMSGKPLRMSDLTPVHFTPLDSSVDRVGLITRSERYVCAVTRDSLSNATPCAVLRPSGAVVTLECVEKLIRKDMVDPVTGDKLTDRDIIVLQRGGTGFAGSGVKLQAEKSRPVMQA
UniProt P20585, sequence (P20585 whole entry, looked up): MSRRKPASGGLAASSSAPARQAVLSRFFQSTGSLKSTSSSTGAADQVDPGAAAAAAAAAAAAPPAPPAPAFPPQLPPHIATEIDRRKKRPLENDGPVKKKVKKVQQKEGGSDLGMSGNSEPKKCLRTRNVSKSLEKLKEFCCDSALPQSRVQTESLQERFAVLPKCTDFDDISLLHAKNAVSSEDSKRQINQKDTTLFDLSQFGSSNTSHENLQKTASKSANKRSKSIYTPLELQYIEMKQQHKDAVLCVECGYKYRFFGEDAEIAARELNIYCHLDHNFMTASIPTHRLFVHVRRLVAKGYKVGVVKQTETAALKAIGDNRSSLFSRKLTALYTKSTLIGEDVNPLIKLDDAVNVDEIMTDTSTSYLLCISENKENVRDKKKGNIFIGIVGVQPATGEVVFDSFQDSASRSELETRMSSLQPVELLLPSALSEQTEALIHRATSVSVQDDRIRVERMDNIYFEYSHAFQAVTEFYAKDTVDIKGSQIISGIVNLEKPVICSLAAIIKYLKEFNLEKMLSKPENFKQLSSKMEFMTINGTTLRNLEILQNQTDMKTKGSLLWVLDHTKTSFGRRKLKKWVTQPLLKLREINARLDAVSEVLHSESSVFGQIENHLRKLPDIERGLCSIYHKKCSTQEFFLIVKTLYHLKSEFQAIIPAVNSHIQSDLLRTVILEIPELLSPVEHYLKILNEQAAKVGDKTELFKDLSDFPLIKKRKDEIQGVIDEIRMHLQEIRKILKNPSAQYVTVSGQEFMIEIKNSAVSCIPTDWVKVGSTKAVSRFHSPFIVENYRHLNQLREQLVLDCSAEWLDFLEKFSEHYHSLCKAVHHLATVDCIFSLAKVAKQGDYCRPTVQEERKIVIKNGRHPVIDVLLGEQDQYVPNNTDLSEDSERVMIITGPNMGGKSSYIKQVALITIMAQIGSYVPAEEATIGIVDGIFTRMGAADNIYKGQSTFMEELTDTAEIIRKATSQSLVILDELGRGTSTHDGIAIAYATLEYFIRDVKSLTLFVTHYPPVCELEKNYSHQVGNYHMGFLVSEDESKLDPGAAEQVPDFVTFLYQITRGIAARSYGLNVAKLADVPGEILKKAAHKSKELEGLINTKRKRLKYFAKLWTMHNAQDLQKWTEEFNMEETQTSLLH
UniProt Q9Y2I1, sequence (Q9Y2I1 whole entry, looked up): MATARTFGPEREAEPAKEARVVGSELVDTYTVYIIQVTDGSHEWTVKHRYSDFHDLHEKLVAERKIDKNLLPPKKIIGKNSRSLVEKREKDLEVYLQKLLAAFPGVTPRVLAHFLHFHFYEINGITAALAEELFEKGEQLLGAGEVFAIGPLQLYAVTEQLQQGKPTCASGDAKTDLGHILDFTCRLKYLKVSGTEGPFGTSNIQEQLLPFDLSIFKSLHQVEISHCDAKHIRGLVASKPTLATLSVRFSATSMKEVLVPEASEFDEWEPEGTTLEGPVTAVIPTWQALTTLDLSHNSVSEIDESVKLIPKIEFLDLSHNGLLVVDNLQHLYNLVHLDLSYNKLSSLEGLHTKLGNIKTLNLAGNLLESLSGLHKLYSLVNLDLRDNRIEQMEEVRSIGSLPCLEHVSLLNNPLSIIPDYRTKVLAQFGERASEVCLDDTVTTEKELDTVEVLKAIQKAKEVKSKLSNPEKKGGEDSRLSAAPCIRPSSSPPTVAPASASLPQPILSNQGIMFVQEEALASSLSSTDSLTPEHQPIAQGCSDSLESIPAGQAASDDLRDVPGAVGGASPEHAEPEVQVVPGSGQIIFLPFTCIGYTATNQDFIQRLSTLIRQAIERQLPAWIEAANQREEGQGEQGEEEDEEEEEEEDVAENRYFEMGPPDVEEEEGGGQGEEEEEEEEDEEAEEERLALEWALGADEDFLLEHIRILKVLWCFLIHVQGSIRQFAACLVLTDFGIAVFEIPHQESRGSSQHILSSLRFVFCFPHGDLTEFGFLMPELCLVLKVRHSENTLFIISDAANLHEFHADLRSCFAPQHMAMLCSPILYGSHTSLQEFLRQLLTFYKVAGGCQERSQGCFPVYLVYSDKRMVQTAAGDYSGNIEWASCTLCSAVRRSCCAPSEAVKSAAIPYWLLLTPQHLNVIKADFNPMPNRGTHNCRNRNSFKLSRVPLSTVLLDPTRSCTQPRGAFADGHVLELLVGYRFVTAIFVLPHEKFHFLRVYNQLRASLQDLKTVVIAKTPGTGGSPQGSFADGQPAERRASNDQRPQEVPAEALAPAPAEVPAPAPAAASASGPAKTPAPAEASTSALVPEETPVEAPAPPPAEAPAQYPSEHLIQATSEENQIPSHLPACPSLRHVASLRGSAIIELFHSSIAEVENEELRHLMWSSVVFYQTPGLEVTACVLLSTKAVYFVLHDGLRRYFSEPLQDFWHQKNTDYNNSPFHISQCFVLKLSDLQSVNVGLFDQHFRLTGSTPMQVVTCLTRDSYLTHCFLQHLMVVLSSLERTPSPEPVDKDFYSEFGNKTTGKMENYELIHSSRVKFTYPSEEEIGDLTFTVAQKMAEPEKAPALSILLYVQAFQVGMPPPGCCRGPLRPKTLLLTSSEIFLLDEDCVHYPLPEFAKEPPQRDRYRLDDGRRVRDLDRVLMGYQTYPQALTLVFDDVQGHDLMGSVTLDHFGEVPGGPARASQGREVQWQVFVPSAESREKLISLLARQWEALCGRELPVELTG
UniProt Q9NRP0, sequence (Q9NRP0 whole entry, looked up): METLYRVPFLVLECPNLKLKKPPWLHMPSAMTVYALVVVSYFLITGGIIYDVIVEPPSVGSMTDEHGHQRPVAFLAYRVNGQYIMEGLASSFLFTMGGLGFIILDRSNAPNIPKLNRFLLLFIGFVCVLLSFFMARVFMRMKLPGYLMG

log2 fold change, inactive:
NDUFB7 (UniProt P17568) -0.011
MRPL50 (UniProt Q8N5N7) -0.008
NOP58 (UniProt Q9Y2X3) -0.043
MRPS31 (UniProt Q92665) -0.004
NME7 (UniProt Q9Y5B8) 0.127
NUMBL (UniProt Q9Y6R0) 0.085
NME2P1 (UniProt O60361) 0.04
OTUD6B (UniProt Q8N6M0) 0.142
NDUFA4 (UniProt O00483) 0.047
NUP160 (UniProt Q12769) -0.006
MTHFS (UniProt P49914) 0.034
NELFB isoform 2 (UniProt Q8WX92) 0.054
NISCH (UniProt Q9Y2I1) 0.089
MRPS16 (UniProt Q9Y3D3) 0.014
NCAPH (UniProt Q15003) 0.024
NELFA (UniProt Q9H3P2) 0.073
MSL1 (UniProt Q68DK7) 0.069
MSH3 (UniProt P20585) 0.017
NRGN (UniProt Q92686) -0.264
NEU1 (UniProt Q99519) 0.003
NUCKS1 (UniProt Q9H1E3) -0.052
NMRAL1 (UniProt Q9HBL8) 0.098
MTOR (UniProt P42345) 0.036
NAA11 (UniProt Q9BSU3) 0.158
MRPS22 (UniProt P82650) -0.082
NOSIP (UniProt Q9Y314) -0.041
NR2C2AP isoform 2 (UniProt Q86WQ0) 0.041
OSTC (UniProt Q9NRP0) 0.004
NECTIN2 isoform 2 (UniProt Q92692) 0.168
MRPS6 (UniProt P82932) 0.01
MKRN2 (UniProt Q9H000) -0.058
MYO19 (UniProt Q96H55) 0.011
OTUD4 (UniProt Q01804) -0.033
MSH2 (UniProt P43246) 0.037
MINK1 (UniProt Q8N4C8) -0.045
MIS12 (UniProt Q9H081) 0.107
NA, A0A096LPI6 -0.051
MMS19 isoform 8 (UniProt Q96T76) 0.113

compound: C1=CC2=NC=CN=C2C=C1/C=C/3\C(=O)NC(=O)S3; assay: as above
In short: as §1

log2 fold change, inactive:
NDUFB7 (UniProt P17568) 0.061
MRPL50 (UniProt Q8N5N7) 0.066
NOP58 (UniProt Q9Y2X3) 0.034
MRPS31 (UniProt Q92665) 0.023
NME7 (UniProt Q9Y5B8) -0.023
NUMBL (UniProt Q9Y6R0) -0.047
NME2P1 (UniProt O60361) 0.137
OTUD6B (UniProt Q8N6M0) 0.032
NDUFA4 (UniProt O00483) 0.072
NUP160 (UniProt Q12769) 0.045
MTHFS (UniProt P49914) -0.024
NELFB isoform 2 (UniProt Q8WX92) 0.07
NISCH (UniProt Q9Y2I1) 0.068
MRPS16 (UniProt Q9Y3D3) 0.079
NCAPH (UniProt Q15003) 0.022
NELFA (UniProt Q9H3P2) 0.111
MSL1 (UniProt Q68DK7) -0.033
MSH3 (UniProt P20585) 0.03
NRGN (UniProt Q92686) -0.027
NEU1 (UniProt Q99519) 0
NUCKS1 (UniProt Q9H1E3) 0
NMRAL1 (UniProt Q9HBL8) 0.141
MTOR (UniProt P42345) 0.047
NAA11 (UniProt Q9BSU3) -0.207
MRPS22 (UniProt P82650) 0
NOSIP (UniProt Q9Y314) 0.039
NR2C2AP isoform 2 (UniProt Q86WQ0) 0.026
OSTC (UniProt Q9NRP0) -0.001
NECTIN2 isoform 2 (UniProt Q92692) -0.345
MRPS6 (UniProt P82932) 0.112
MKRN2 (UniProt Q9H000) 0.002
MYO19 (UniProt Q96H55) 0.093
OTUD4 (UniProt Q01804) -0.025
MSH2 (UniProt P43246) 0.025
MINK1 (UniProt Q8N4C8) 0.001
MIS12 (UniProt Q9H081) 0.052
NA, A0A096LPI6 0.04
MMS19 isoform 8 (UniProt Q96T76) 0.053
